Inconclusive results are not listed. Entries that show only a call come without a potency. Some compounds were tested as several samples or in several runs, with calls that do not always agree. Active and inactive are the calls of the source. Calls follow the shape of the full dose curve.

The record followed here is PubChem BioAssay (Tox21).

Sequence of Retinoic acid receptor RXR-alpha (Homo sapiens) (P19793 whole entry, looked up): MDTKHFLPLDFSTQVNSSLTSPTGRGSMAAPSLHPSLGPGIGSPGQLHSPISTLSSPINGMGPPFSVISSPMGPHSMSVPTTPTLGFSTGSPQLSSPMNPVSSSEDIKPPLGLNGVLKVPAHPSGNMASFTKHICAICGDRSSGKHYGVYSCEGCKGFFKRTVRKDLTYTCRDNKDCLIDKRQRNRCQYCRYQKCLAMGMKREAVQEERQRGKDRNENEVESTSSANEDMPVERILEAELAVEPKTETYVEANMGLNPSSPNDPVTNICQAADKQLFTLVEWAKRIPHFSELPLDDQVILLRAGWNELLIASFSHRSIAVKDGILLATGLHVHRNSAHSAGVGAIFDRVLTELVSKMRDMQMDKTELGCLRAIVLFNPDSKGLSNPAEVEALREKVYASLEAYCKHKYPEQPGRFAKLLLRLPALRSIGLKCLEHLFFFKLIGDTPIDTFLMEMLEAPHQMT

Test system in the first experiment: not listed separately
Description: qHTS assay to identify small molecule agonists of the AP-1 signaling pathway (AID 1159526). To be noted: ME-180 (cervical carcinoma) AP-1-bla reporter, beta-lactamase FRET ratio, 5 h; series mostly up to 76.8 µM; activation: at the top concentration. A general note: In qHTS, concentration-response curves come from the screen itself.
In the case of `COCN(COC)c1nc(N(COC)COC)nc(N(COC)COC)n1`, the outcome was inactive.

Consider `CC(=O)CC(=O)N(C)C`, for which the result was inactive.

Take `Cc1cc(C)c(O)c(C)c1`: the outcome was inactive.

`Cc1ccc([N+](=O)[O-])cc1N`: the result was inactive.

As for `CC(=O)OC[C@H]1O[C@@](COC(C)=O)(O[C@H]2O[C@H](COC(C)=O)[C@@H](OC(C)=O)[C@H](OC(C)=O)[C@H]2OC(C)=O)[C@@H](OC(C)=O)[C@@H]1OC(C)=O`, the outcome was inactive.

Take `Oc1ccc(Cc2ccccc2O)cc1`: the result was inactive.

Consider `CC(O)CNCC(C)O` (stereo unspecified), for which the result was inactive.

Take `Cc1ccccc1C=O`: the outcome was inactive.

With `Cc1ccc(C)c(S(=O)(=O)O)c1`, the outcome was inactive.

For the compound `NC(=O)NC(N)=O`, the result was inactive.

For `NC(=O)c1ncn([C@@H]2O[C@H](CO)[C@@H](O)[C@H]2O)n1`, the result was inactive.

As to `CCCN(CCC)C(=O)SCC`, the outcome was inactive.

Regarding `Cc1cc(CC(=O)O)n(C)c1C(=O)c1ccc(Cl)cc1`, the result was inactive.

As for `CC/C(C)=N/O`, the result was inactive.

Consider `O=C(O)Cc1c[nH]c2ccccc12`, for which the result was inactive.

In the case of `OCCOCCOCCOCCOCCO`, the result was inactive.

For the compound `Cc1ccc(C(C)C)cc1`, the result was inactive.

In the case of `CC(C)=CCC/C(C)=C/C=O`, the result was inactive.

For the compound `CC(=O)OC/C=C(\C)CCC=C(C)C`, the outcome was inactive.

Regarding `CCN(CC)CCNC(=O)c1ccc(N)cc1`, the result was inactive.

Take `O=C(c1ccccc1)c1ccc(O)c(O)c1O`: the result was inactive.

Consider `CCCCC(=O)O`, for which the “activation” value is -0.707% (inactive).

Consider `C=C1C[C@]23C[C@@]1(O)CC[C@H]2[C@@]12C=C[C@H](O)[C@@](C)(C(=O)O1)[C@H]2[C@@H]3C(=O)O`, for which the result was inactive.

`CC(=O)C(C)C`: the “activation” value is 8.26% (inactive).

In the case of `CO[Si](CCCNCCN)(OC)OC`, the outcome was inactive.

As for `CCn1cc(C(=O)O)c(=O)c2cc3c(cc21)OCO3`, the outcome was inactive.

`CC(C)c1ccc(C(C)C)cc1`: the outcome was inactive.

On to `CCCOCC(C)O` (stereo unspecified), for which the result was inactive.

As to `CCCCCCCC(=O)O`, the outcome was inactive.

With `C=C(C)CC(C)(C)C`, the outcome was inactive.

Turning to `Nc1cccc(N)n1`, the outcome was inactive.

`NC(N)=S`: the outcome was inactive.

With `Cc1ccc(Cl)cc1`, the result was inactive.

Regarding `OCc1ccc(Cl)cc1Cl`, the outcome was inactive.

As for `CCOC(=O)c1ccc(O)cc1`, the outcome was inactive.

For the compound `CCOC(=O)CC(=O)OCC`, the outcome was inactive.

Turning to `OCC(O)CS` (stereo unspecified), the result was inactive.

`OCC(CO)(CO)CO`: the outcome was inactive.

The next experiment has as its target Retinoic acid receptor RXR-alpha (Homo sapiens) (UniProt P19793). Description: qHTS assay to identify small molecule agonists of the RXR signaling pathway (AID 1159527). Also: nearly all actives have a fitted effect of over 35% in size. Also: potency is read from the fitted curve at half-maximal effect. The following applies: HEK293T RXRa-UAS-bla, beta-lactamase ratio, 16 h; series mostly up to 76.8 µM; activation: at the top concentration. In a few lines:
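16 hr incubation of compound-treated RXR-alpha-UAS-bla HEK 293T cells (2% charcoal-stripped FBS, 37 C) preceded a 2 hr room-temperature LiveBLAzer FRET substrate step and blue/green fluorescence measurement.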
On to `COCN(COC)c1nc(N(COC)COC)nc(N(COC)COC)n1`, for which the Potency result is “inactive”.

For `CC(=O)CC(=O)N(C)C`, the Potency result was “inactive”.

`Cc1cc(C)c(O)c(C)c1`: the Potency result is “inactive”.

On to `Cc1ccc([N+](=O)[O-])cc1N`, for which the Potency is 21.8 µM (active) and inactive.

Regarding `CC(=O)OC[C@H]1O[C@@](COC(C)=O)(O[C@H]2O[C@H](COC(C)=O)[C@@H](OC(C)=O)[C@H](OC(C)=O)[C@H]2OC(C)=O)[C@@H](OC(C)=O)[C@@H]1OC(C)=O`, the “activation” value was 5.51% [at 35.3 µM] (inactive).

With `Oc1ccc(Cc2ccccc2O)cc1`, the Potency result was “inactive”.

Regarding `CC(O)CNCC(C)O` (stereo unspecified), the “activation” value was -1.92% (inactive).

Take `Cc1ccccc1C=O`: the “activation” value is 2.13% (inactive).

As to `Cc1ccc(C)c(S(=O)(=O)O)c1`, the Potency result was “inactive”.

In the case of `NC(=O)NC(N)=O`, the “activation” value is -11.5% (inactive).

For `NC(=O)c1ncn([C@@H]2O[C@H](CO)[C@@H](O)[C@H]2O)n1`, the Potency entry was “inactive”.

Turning to `CCCN(CCC)C(=O)SCC`, the Potency is 12.3 µM (active).

Regarding `Cc1cc(CC(=O)O)n(C)c1C(=O)c1ccc(Cl)cc1`, the “activation” value is -3.01% [at 35.3 µM] (inactive).

Take `CC/C(C)=N/O`: the Potency result is “inactive”.

As to `O=C(O)Cc1c[nH]c2ccccc12`, the “activation” value is -3.89% (inactive).

With `OCCOCCOCCOCCOCCO`, the Potency result is “inactive”.

Regarding `Cc1ccc(C(C)C)cc1`, the “activation” value was 5.64% (inactive).

As to `CC(C)=CCC/C(C)=C/C=O`, the “activation” value was -7.94% (inactive).

Take `CC(=O)OC/C=C(\C)CCC=C(C)C`: the Potency result is “inactive”.

Regarding `CCN(CC)CCNC(=O)c1ccc(N)cc1`, the Potency result is “inactive”.

In the case of `O=C(c1ccccc1)c1ccc(O)c(O)c1O`, the “activation” value is -16.2% (inactive).

With `CCCCC(=O)O`, the Potency result was “inactive”.

Regarding `C=C1C[C@]23C[C@@]1(O)CC[C@H]2[C@@]12C=C[C@H](O)[C@@](C)(C(=O)O1)[C@H]2[C@@H]3C(=O)O`, the Potency entry is “inactive”.

As for `CC(=O)C(C)C`, the Potency result was “inactive”.

In the case of `CO[Si](CCCNCCN)(OC)OC`, the Potency entry was “inactive”.

`CCn1cc(C(=O)O)c(=O)c2cc3c(cc21)OCO3`: the Potency entry was “inactive”.

As for `CC(C)c1ccc(C(C)C)cc1`, the Potency result is “inactive”.

Regarding `CCCOCC(C)O` (stereo unspecified), the “activation” value is 6.9% (inactive).

With `CCCCCCCC(=O)O`, the “activation” value is 3.87% (inactive).

As for `C=C(C)CC(C)(C)C`, the Potency result is “inactive”.

Consider `Nc1cccc(N)n1`, for which the Potency result is “inactive”.

Regarding `NC(N)=S`, the “activation” value is -8.74% (inactive).

Regarding `Cc1ccc(Cl)cc1`, the Potency result is “inactive”.

Take `OCc1ccc(Cl)cc1Cl`: the Potency entry was “inactive”.

Take `CCOC(=O)c1ccc(O)cc1`: the “activation” value is -0.181% (inactive).

For `CCOC(=O)CC(=O)OCC`, the Potency entry is “inactive”.

Take `OCC(O)CS` (stereo unspecified): the Potency result was “inactive”.

Consider `OCC(CO)(CO)CO`, for which the Potency entry was “inactive”.
